Compounds without any hit were thinned out: in the full panel of roughly 79,000, 15% have a hit. Active and inactive are the calls of the source. Rule as the data show it: active = growth inhibition above about 70%; inactive = the rest.
Tests used:
[1] = NCI Yeast Anticancer Drug Screen. Data for the rad50 strain (AID 155);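 also: 0% = growth of vehicle-only cultures of the same strain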; details: S. cerevisiae rad50 strain growth inhibition; at 50.0 µM; stronger effect = higher value
Summary of the method: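 Vehicle-treated cultures provide the reference for the growth inhibition reported for compound-exposed, repair-deficient yeast.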

[2] = NCI Yeast Anticancer Drug Screen. Data for the mec2-1 strain (AID 157); details: S. cerevisiae mec2-1 strain, at 50.0 µM, stronger effect = higher value
Summary of the method: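 Using mec2-1 yeast: add compound, measure growth, express inhibition versus vehicle-treated cultures.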

[3] = NCI Yeast Anticancer Drug Screen. Data for the sgs1 mgt1 strain (AID 161);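 also: 0% = growth of cultures given vehicle only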; details: S. cerevisiae sgs1 mgt1 strain, at 50.0 µM, stronger effect = higher value
Summary of the method: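 This yeast growth screen uses a strain with defined DNA-repair lesions; compound-treated growth is compared with vehicle-treated growth.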

[4] = NCI Yeast Anticancer Drug Screen. Data for the cln2 rad14 strain (AID 165);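 also: 0% = growth equal to vehicle treated cultures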; details: S. cerevisiae cln2 rad14 strain, at 50.0 µM, stronger effect = higher value
Summary of the method: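 Yeast strain cln2 rad14, bearing defects in cell cycle control and DNA repair, serves as the test system; values reflect growth inhibition compared with vehicle.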

[5] = NCI Yeast Anticancer Drug Screen. Data for the bub3 strain (AID 167); details: S. cerevisiae bub3 mutant strain, at 50.0 µM, stronger effect = higher value
Summary of the method: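 Mutant yeast screening strain plus compound; vehicle-treated cultures serve as the 0% inhibition reference.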

[6] = NCI Yeast Anticancer Drug Screen. Data for the mlh1 rad18 strain (AID 175); details: S. cerevisiae mlh1 rad18 strain growth inhibition; at 50.0 µM; stronger effect = higher value
Summary of the method: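 Steps: expose repair-defective yeast to compound; measure growth; express inhibition against vehicle-treated controls.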

Measured: growth inhibition

CCCCCOC(=O)CC(c1ccccc1)N1CCCCC1 (stereo not drawn)
inactive: [1] 32.5% | [2] -6.65% | [3] 19.1% | [4] -23% | [5] 23.3% | [6] 6.4%

S=C(OCCCCCn1cnc2c(=S)nc[nH]c21)Oc1ccccc1
inactive: [1] -13% | [2] 16% | [3] 7.1% | [4] -45.8% | [5] -5.25% | [6] -12.7%

CC1(C)C2C/C(=N/O)C(=O)C1C2 (stereo not drawn)
inactive: [1] -4.5% | [2] 4.05% | [3] 8.8% | [4] 14.6% | [5] -16.9% | [6] -20.2%

c1ccc(C2=C(c3ccccc3)C2c2ccccc2)cc1
inactive: [1] 10.8% | [2] -8.95% | [3] -4.5% | [4] -21.1% | [5] -2.15% | [6] 7.15%

Clc1ccc(OCc2nnc3n2N=C(c2ccccc2)CS3)cc1
inactive: [1] 36.5% | [2] 7.1% | [3] 15.9% | [4] 36.2% | [5] 23.5% | [6] 15.9%

CN(C)CCOc1c(Cc2ccccc2)ccc2cccnc12
inactive: [1] -1.65% | [2] 5.15% | [3] 3.05% | [4] -2.9% | [5] 1% | [6] 5.05%

Cc1ccc(-c2nnc(C)o2)cc1
inactive: [1] 5.55% | [2] -6.65% | [3] -7.85% | [4] -35.6% | [5] 13.3% | [6] 6.2%

Cc1nc(N)[nH]c(=O)c1CCCNC(=O)c1cccc([N+](=O)[O-])c1
inactive: [1] -1.55% | [2] 2.65% | [3] 11.4% | [4] -4.7% | [5] 30.5% | [6] 18.6%

O=C1CCC(N2C(=O)c3ccccc3C2=O)C(=O)O1 (stereo not drawn)
inactive: [1] -21.9% | [2] -5.45% | [3] -0.95% | [4] -38% | [5] 8.5% | [6] -12.9%

O=C1c2ccccc2-c2cccc3ccc(-c4ccccc4)c1c23
inactive: [1] 4.85% | [2] 1.9% | [3] -10.2% | [4] -2.85% | [5] -7.25% | [6] 12.5%

Cc1cccc2c1C(=O)C(C1OC(=O)c3ccccc31)C2 (stereo not drawn)
inactive: [1] 7.15% | [2] 9.75% | [3] 1.5% | [4] -31% | [5] 13.5% | [6] -12.4%

O=C(OCCNC(=O)N1CCOCC1)OCCNC(=O)N1CCOCC1
inactive: [1] -16.8% | [2] -2% | [3] -8.55% | [4] 40.6% | [5] -3.2% | [6] 11.3%

NC(Cc1ccccc1)(C(=O)O)C(=O)O
inactive: [1] -12.7% | [2] 1.45% | [3] -11.4% | [4] -31.8% | [5] -22.1% | [6] 15.7%

O=C(CSC1=NCCN1)c1ccccc1
inactive: [1] -17.9% | [2] 6.3% | [3] -27.1% | [4] -57.9% | [5] 8.55% | [6] 11.6%

CN(C(=O)c1ccncc1)c1ccccc1
inactive: [1] -11.4% | [2] -33.1% | [3] -14.1% | [4] 3.85% | [5] -31.1% | [6] 8.5%

CC(C)(C)OC(=O)NC1CCC(C(C)(C)C)CC1 (stereo not drawn)
inactive: [1] 1.95% | [2] -2.95% | [3] -4% | [4] 8.65% | [5] 7.9% | [6] 24.1%

COC(=O)c1ccc(-n2c(C)nc(=O)c(-c3ccccc3)c2C)cc1
inactive: [1] -6.85% | [2] -33.4% | [3] 12.4% | [4] 11.9% | [5] 0.95% | [6] 7.65%

COc1cc(Br)c(C2SCC(=O)N2c2nncs2)cc1OC (stereo not drawn)
inactive: [1] 1.55% | [2] 11.3% | [3] 7.9% | [4] 0.7% | [5] -2.15% | [6] 26.6%

CCOC(=O)c1[nH]n(-c2ccccc2)c(=O)c1C=NC(=S)c1cccnc1
inactive: [1] -12.3% | [2] 2.1% | [3] -29.2% | [4] 20.2% | [5] -24.9% | [6] -16.5%

O=C1C(Cc2ccccc2)CCCC1Cc1ccccc1 (stereo not drawn)
inactive: [1] -5.25% | [2] 17.3% | [3] -8.05% | [4] -21.5% | [5] -6.4% | [6] 3.35%

O=[N+]([O-])c1cc2no[n+]([O-])c2cc1N1CCOCC1
active: [1] 98.8% | [2] 99.3% | [3] 99.2% | [4] 98.4% | [5] 99% | [6] 99.2%

CCOC(=O)n1cccc(C)c1=N
inactive: [1] -10.1% | [2] 13.7% | [3] 18.9% | [4] -17.2% | [5] -8.85% | [6] 27.1%

CC(=O)CCCO
inactive: [1] -1.6% | [2] -5.75% | [3] -0.8% | [4] -9.4% | [5] 19.1% | [6] -0.9%

O=P(c1ccccc1)(c1ccccc1)c1ccccc1OCCOCCOc1ccccc1P(=O)(c1ccccc1)c1ccccc1
inactive: [1] -7.2% | [2] -3.75% | [3] 5.9% | [4] -16.8% | [5] 0.35% | [6] 13.9%

CCOC(=O)CCCC(=O)N(CC(=O)OCC)Cc1ccccc1
inactive: [1] 2.6% | [2] 12.1% | [3] 13.2% | [4] -4.9% | [5] 5% | [6] -5.85%

CC1=CC(=O)OC1=O
inactive: [1] 4.9% | [2] 15% | [3] 2.15% | [4] 8.9% | [5] 5.9% | [6] 22%

O=C(Oc1c(Cl)cc(Cl)cc1C=Nc1ccc(Cl)cc1)c1ccccc1
active: [2] 71.4% | [3] 88.7% | [6] 83.9%
inactive: [1] 67.1% | [4] 42.4% | [5] 58.2%

CCCCCN(C=O)c1ccccc1
inactive: [1] -4.25% | [2] -13.7% | [3] -19.9% | [4] -13.6% | [5] -7.4% | [6] -2.5%

CC(=O)OCC(OC(C)=O)C(OC(C)=O)C(OC(C)=O)C(O)CO (stereo not drawn)
inactive: [1] -0.55% | [2] 18.8% | [3] 15.4% | [4] -6% | [5] 24.6% | [6] -4.45%

C=CCOCC(O)CO (stereo not drawn)
inactive: [1] 32.5% | [2] -3.9% | [3] 29.8% | [4] 16.8% | [5] 10.1% | [6] 28.1%

COc1cc2cccc(N=Cc3cccc(OC)c3OC(C)C)c2cc1OC
inactive: [1] -20.9% | [2] -13.2% | [3] 11.6% | [4] 16.1% | [5] -4.6% | [6] -8.6%

COc1ccc(CCN(C)C2c3ccccc3C=Cc3ccccc32)cc1OC
inactive: [1] 30.5% | [2] 2.4% | [3] 3.35% | [4] -16.2% | [5] -1.85% | [6] 8.65%

COc1ccccc1/C=C/C(=O)N1CCC2(CC1)C(=O)N(C)CN2c1ccccc1
inactive: [1] -16% | [2] 8.45% | [3] -17.3% | [4] -15.1% | [5] -0.35% | [6] -2.4%

CC1(C#N)CCCC(c2ccccc2)(c2ccccc2)C1=O (stereo not drawn)
inactive: [1] 43.2% | [2] 40.5% | [3] 49.2% | [4] -9.25% | [5] 23.9% | [6] 34.5%

COC(=O)[C@@H]1CCC(/C(C#N)=C2/CC[C@@H](C(=O)OC)N2)=N1
inactive: [1] 8.45% | [2] 12.6% | [3] 1.2% | [4] -5.1% | [5] 13.2% | [6] 11.1%

Cc1cc(OCCOC(=O)Nc2ccccc2C(F)(F)F)cc(C)c1Cl
inactive: [1] -7.6% | [2] -5.2% | [3] -3.35% | [4] -44.4% | [5] -3.5% | [6] 10.8%

C=C1C(=O)[C@@]23CC[C@@H]4[C@@]5(C)CCC[C@@]4(OC5=O)C2(C)CC[C@]1(OC)C3 (stereo partly drawn)
active: [1] 87.2% | [2] 92.5% | [3] 88.3% | [4] 88.5% | [5] 88.4% | [6] 90.7%

OC(c1ccccc1)c1c(-c2ccccc2)[nH]c(-c2ccccc2)c1C(O)c1ccccc1 (stereo not drawn)
inactive: [1] 1% | [2] 14.8% | [3] -6.5% | [4] 22.2% | [5] -23.3% | [6] -6.9%
